Sampled rows, rich in hits. Any-hit rate of the full collection: about 1.5%.
Mtb MenB inh – M. tuberculosis MenB inhibitors, primary screen, biochemical, absorbance; 100,000 compounds, 0.43% hits; 1,4-dihydroxy-2-naphthoyl-CoA synthase (Mycobacterium tuberculosis (strain ATCC 25618 / …; MenB enzyme assay, absorbance read-out; inhibition, % (no concentration beside the values); in the data active = inhibition above about 21%, passing the limit was not always enough
AID504770 – growth inhibition of E. coli YBA685, primary screen, V. cholerae RctB inhibitors. E. coli YBA685 rctB-dependent plasmid, OD600 growth, 3 h; hits give low values. z-score (test concentration not listed). 130,000 compounds, 0.27% hits. AID 504770, 2011; in the data active = z-score below about -2, passing the limit was not always enough
PV pol inh – poliovirus RdRp elongation inhibitors, primary screen, biochemical, fluorescence polarization, total intensity; Genome polyprotein (Poliovirus type 1 (strain Mahoney)), P03300; poliovirus polymerase elongation; hits give low values; % elongation, % (compound at 16.7 µg/mL); 150,000 compounds, 0.66% hits; AID 588519, 2011; in the data active = % elongation below about 90%
Target sequence (P03300 1749-2209 limits assumed): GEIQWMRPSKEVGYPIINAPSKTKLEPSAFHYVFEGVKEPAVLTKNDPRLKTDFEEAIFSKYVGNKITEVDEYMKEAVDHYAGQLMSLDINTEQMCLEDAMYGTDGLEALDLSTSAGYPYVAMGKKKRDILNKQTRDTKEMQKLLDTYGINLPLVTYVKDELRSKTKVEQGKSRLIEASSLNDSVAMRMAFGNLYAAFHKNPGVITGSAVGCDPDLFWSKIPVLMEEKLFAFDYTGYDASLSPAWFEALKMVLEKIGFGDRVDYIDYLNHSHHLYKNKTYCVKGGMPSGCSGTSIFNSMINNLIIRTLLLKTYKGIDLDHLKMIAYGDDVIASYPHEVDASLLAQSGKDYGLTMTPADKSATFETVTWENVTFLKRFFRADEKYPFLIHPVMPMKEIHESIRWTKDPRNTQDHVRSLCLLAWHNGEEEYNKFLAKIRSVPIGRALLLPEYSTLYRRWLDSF
MbtI inh – MbtI salicylate synthase inhibitors, primary screen, biochemical, fluorescence intensity; 100,000 compounds, 0.89% hits; AID 493033, 2011; inhibition, % (no concentration beside the values); purified MbtI enzyme, fluorescence intensity read-out; in the data active = inhibition mostly above about 56%, no sharp cut-off; inactive = mostly below about 77%
The depositor's hits bear a star.

`O=c1/c(=C\c2ccncc2)sc2nc3ccccc3n12` gave Mtb MenB inh -34.1, AID504770 -0.4 and PV pol inh 63.0*.
For COCCNc1oc(-c2cccc(C)c2)nc1C#N the results were Mtb MenB inh -20.0, AID504770 -0.75, PV pol inh 101.0 and MbtI inh 130.2.
For CCO/C=C1/C(=O)NC(=O)c2ccccc21 the results were Mtb MenB inh 3.5, AID504770 -2.1, PV pol inh 211.0 and MbtI inh 26.4.
`CCN(CCC#N)c1ccc(/C=C(\C#N)C(=O)NC(C)C)c(C)c1` gave Mtb MenB inh -494.5, AID504770 0.8, PV pol inh 125.0 and MbtI inh 18.1.
O=C(COC(=O)c1ccccc1Cl)c1ccc(Cl)cc1 was read as Mtb MenB inh 1.8, AID504770 -0.45, PV pol inh 105.0 and MbtI inh -7.8.
For O=C1C=CC(=O)N1c1ccc(S(=O)(=O)Nc2ccc(C(F)(F)F)cc2)cc1 the results were Mtb MenB inh -0.6, AID504770 0.7, PV pol inh 105.0 and MbtI inh 98.3*.
`CCCCCCCc1c(C#N)c(N)[nH]c(=S)c1C#N` gave Mtb MenB inh -52.4, AID504770 0.35, PV pol inh 69.0* and MbtI inh 97.0*.
Screening CN(C)C1(CNCc2cnn(-c3ccccc3)n2)CCCCC1 returned Mtb MenB inh 7.7, AID504770 0, PV pol inh 88.0* and MbtI inh -1.2.
For O=C(COc1ccccc1)Nc1sc2c(c1C(=O)Nc1ccccc1Cl)CCCCC2 the results were PV pol inh 102.0.
Screening O=C(CCC1CCCCC1)Nc1c[nH]c(=O)[nH]c1=O returned Mtb MenB inh 0.0, AID504770 -2.15*, PV pol inh 102.0 and MbtI inh -5.0.
For COCCn1c(C)cc(O)c(C(c2ccccc2)N2CCN(c3ccccc3)CC2)c1=O (stereo not given) the results were PV pol inh 85.0*.
Cc1ccc(S(=O)(=O)c2ccccc2)cc1S was read as Mtb MenB inh -12.5, AID504770 0.55 and PV pol inh 62.0*.
`COc1ccccc1CC(=O)Nc1cccc(NC(C)=O)c1` gave Mtb MenB inh -1.4, AID504770 -0.9 and PV pol inh 99.0.
O=c1[nH][nH]c(=S)n1C1Cc2ccccc2C1 was read as Mtb MenB inh -0.8, AID504770 -0.8, PV pol inh 100.0 and MbtI inh 67.2*.
For O=C1CCN(C(=O)CCNC(=O)c2ccc(Cl)cc2)CC1 the results were Mtb MenB inh -21.4, AID504770 -0.5, PV pol inh 96.0 and MbtI inh 3.5.
CSC1=C(C#N)C(=O)NC(c2ccc(Cl)cc2)S1 (stereo not given) was read as Mtb MenB inh -1.1, AID504770 -0.1, PV pol inh 88.0* and MbtI inh 1.9.
Screening COCCn1c(C)cc(/C=N/n2c(-c3ccccc3C)n[nH]c2=S)c1C returned Mtb MenB inh -36.9, AID504770 0.5, PV pol inh 82.0* and MbtI inh 95.7*.
`CNc1nc(SCC(=O)OC)nc(N2CCOCC2)n1` gave Mtb MenB inh 55.9*, AID504770 1.15, PV pol inh 104.0 and MbtI inh 2.5.
`Cc1cc(C)c2c(n1)nn1c(C)c(CCC(=O)NCC3CCCO3)c(C)nc21` (stereo not given) gave AID504770 -0.25.
`O=C(COC(=O)c1ccccc1NCc1ccco1)c1ccc(Cl)cc1` gave Mtb MenB inh -29.7, AID504770 -0.5, PV pol inh 106.0 and MbtI inh -37.0.
For CC1CN(c2oc(-c3ccccc3F)nc2C#N)CC(C)O1 (stereo not given) the results were AID504770 -0.4.
`CCOc1ccc([C@@H]2[C@H](C(=O)O)c3ccccc3C(=O)N2Cc2ccccc2)c(O)c1` gave Mtb MenB inh 9.3, AID504770 0.3, PV pol inh 69.0* and MbtI inh 2.6.
Screening O=Nc1c(O)[nH]c2cc3c(cc12)OCCO3 returned Mtb MenB inh -11.9, AID504770 -0.35, PV pol inh 86.0* and MbtI inh 10.6.
Cc1ccc(C(=O)CC(NCCc2c[nH]c3ccccc23)C(=O)O)cc1 (stereo not given) was read as Mtb MenB inh 47.5*, AID504770 -1.7 and PV pol inh 103.0.
CNC(=O)C12CC3CC(CC(C3)C1)C2 was read as AID504770 -0.6, PV pol inh 102.0 and MbtI inh -9.3.
`CN1CCN(/C(=C\C#N)c2ccc(F)cc2)CC1` gave Mtb MenB inh -20.4, AID504770 -0.9, PV pol inh 106.0 and MbtI inh 2.8.
For N#Cc1ccc(OC(=O)c2cccc(-n3cccc3)c2)cc1 the results were Mtb MenB inh -23.1, AID504770 -0.25, PV pol inh 103.0 and MbtI inh -7.9.
`CNC(=O)C(C)n1c(C)c2cnn(-c3ccccc3)c(=O)c2c1C` (stereo not given) gave Mtb MenB inh 9.1, AID504770 1.15, PV pol inh 103.0 and MbtI inh 1.6.
Cc1ccc(-n2c(C)cc(/C=C3\SC(=O)NC3=O)c2C)cc1 was read as Mtb MenB inh 39.3*, AID504770 0.7, PV pol inh 100.0 and MbtI inh -27.2.
Screening Cc1onc(-c2ccccc2)c1C(=O)OCC(=O)c1ccc2[nH]c(=O)[nH]c2c1 returned Mtb MenB inh -17.8, AID504770 -0.8, PV pol inh 76.0* and MbtI inh 1.7.
Screening O=C(Nc1c[nH]c(=O)[nH]c1=O)NC1CCCC1 returned Mtb MenB inh 4.1, AID504770 -0.6, PV pol inh 100.0 and MbtI inh 1.2.
For COc1ccc(CNC(=O)CCC2CCCC2)cc1OC the results were Mtb MenB inh 10.6, AID504770 0.2, PV pol inh 101.0 and MbtI inh -37.3.
Screening COc1ccc(CCNC(=O)c2ccc3c(c2)N(Cc2ccccc2F)C(=O)c2ccccc2S3(=O)=O)cc1OC returned PV pol inh 110.0.
S=C(NCCc1ccccc1)NNc1nc2ccccc2o1 was read as Mtb MenB inh 9.2, AID504770 0.5, PV pol inh 37.0* and MbtI inh 32.5.
`Cc1nn(CC(=O)NCC2CCCO2)c(=O)c2cc3occc3n12` (stereo not given) gave Mtb MenB inh 3.9, AID504770 0.6, PV pol inh 103.0 and MbtI inh 15.3.
Screening CCCn1cnc2c1c(=O)[nH]c(=O)n2C returned AID504770 -3.7*.
CCn1cc(C(=O)O)c(=O)c2cc(F)c(N3CCNC(C)C3)c(F)c21 (stereo not given) was read as Mtb MenB inh 0.5, AID504770 -3.65*, PV pol inh 103.0 and MbtI inh 57.6.
`CCc1ccc(C(=O)NCc2ccc3c(c2)OCO3)cc1` gave Mtb MenB inh 1.2, AID504770 0.05, PV pol inh 103.0 and MbtI inh -14.1.
Cc1ccccc1Nc1nc(N)nc(COC(=O)Cc2c[nH]c3ccccc23)n1 was read as Mtb MenB inh -1.7, AID504770 0.2, PV pol inh 108.0 and MbtI inh -9.1.
For Nc1nnc(CCCn2c(=O)oc3ccccc32)s1 the results were Mtb MenB inh -9.1, AID504770 -0.4 and PV pol inh 86.0*.

Screens (PubChem BioAssay)
